From PMC4336329 (PLoS ONE, 2015) come the findings set out here.

In all, about 310,000 compounds went through this assay and about 14,000 (4.5%) showed an effect of 50% or more. Effects have a minus sign here. The list comes from a sample in which strong results are over-represented; it also holds similar structures and randomly drawn compounds.
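Note: peak tail current of the secondary pulse compared with the same well before compound.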

Sequence of human ether-à-go-go-related gene (hERG) potassium channel (Q12809 whole entry, looked up): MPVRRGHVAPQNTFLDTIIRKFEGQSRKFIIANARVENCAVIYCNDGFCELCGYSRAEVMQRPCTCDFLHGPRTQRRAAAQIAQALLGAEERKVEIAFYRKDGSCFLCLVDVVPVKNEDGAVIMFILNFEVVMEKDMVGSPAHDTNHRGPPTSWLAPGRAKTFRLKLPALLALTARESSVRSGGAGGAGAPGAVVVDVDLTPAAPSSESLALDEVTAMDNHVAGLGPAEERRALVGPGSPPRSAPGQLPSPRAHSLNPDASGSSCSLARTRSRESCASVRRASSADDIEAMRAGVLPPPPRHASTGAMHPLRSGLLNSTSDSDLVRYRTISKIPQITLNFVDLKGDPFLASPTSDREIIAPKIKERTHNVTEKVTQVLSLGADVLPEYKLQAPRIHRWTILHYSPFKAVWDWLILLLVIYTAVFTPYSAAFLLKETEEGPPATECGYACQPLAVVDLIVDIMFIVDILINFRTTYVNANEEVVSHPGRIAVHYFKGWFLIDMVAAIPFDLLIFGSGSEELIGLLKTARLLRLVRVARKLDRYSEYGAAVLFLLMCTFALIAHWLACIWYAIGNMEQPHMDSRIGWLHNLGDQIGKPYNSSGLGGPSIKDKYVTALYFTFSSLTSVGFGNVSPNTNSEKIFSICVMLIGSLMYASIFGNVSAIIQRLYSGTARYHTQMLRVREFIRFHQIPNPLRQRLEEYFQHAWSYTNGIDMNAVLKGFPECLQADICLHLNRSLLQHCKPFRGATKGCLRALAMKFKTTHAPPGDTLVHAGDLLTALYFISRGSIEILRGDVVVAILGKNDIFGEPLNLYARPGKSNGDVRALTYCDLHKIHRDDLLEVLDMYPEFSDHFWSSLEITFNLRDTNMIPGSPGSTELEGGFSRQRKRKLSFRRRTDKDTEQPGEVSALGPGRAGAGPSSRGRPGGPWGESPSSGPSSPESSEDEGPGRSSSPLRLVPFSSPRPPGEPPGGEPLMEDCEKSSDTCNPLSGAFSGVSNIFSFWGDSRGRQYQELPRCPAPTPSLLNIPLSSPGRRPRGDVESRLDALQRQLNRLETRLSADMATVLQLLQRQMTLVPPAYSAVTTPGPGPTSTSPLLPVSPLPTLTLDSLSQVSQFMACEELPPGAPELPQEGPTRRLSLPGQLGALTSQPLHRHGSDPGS

The assay addresses human ether-à-go-go-related gene (hERG) potassium channel (human, UniProt Q12809). Kind of assay: primary screen, population patch clamp on CHO cells stably expressing hERG; higher = less effect of the substance.
As to `COc1ccc(N2CCN(CCC3Oc4cc([N+](=O)[O-])ccc4NC3=O)CC2)cc1` (stereo not shown), the “hERG current change (%, negative = inhibition) at 10uM” value was -19.1%.

`Cc1ccc(S(=O)(=O)N2CCCC2C(=O)Nc2cc(C)on2)cc1` (stereo not shown): the “hERG current change (%, negative = inhibition) at 10uM” value came out at -1.05%.

`C=CCNCCCCOc1ccc(OCc2ccccc2)cc1.O=C(O)C(=O)O`: the “hERG current change (%, negative = inhibition) at 10uM” value was -42.1%.

For the compound `CN1CC(C(=O)c2ccccc2)C(c2ccccc2)C1` (stereo not shown), the “hERG current change (%, negative = inhibition) at 10uM” value is listed as -5.47%.

Regarding `Cc1ccc(CN2CCN(Cc3nc4c(s3)CCCC4)CC2CCO)cc1` (stereo not shown), the “hERG current change (%, negative = inhibition) at 10uM” value is on record as -55.3%.

On to `Cc1ncc(CN2CCCC(C(=O)Nc3ccc(-c4ccco4)cc3)C2)n1C` (stereo not shown), for which the “hERG current change (%, negative = inhibition) at 10uM” value is listed as -59.6%.

Turning to `O=C(COC(=O)CCC1CCCC1)Nc1ccc(Cl)cn1`, the “hERG current change (%, negative = inhibition) at 10uM” value is reported as 15.2%.

`COc1cc(CN(C)Cc2cc(=O)oc3cc(C)c(Cl)cc23)ccc1OC(F)F`: the “hERG current change (%, negative = inhibition) at 10uM” value is listed as 12%.

As to `O=C(CSc1ccc(-c2cccs2)nn1)Nc1ccccc1`, the “hERG current change (%, negative = inhibition) at 10uM” value is -35%.

For `O=S(=O)(c1cccc(F)c1)N1CCCN(c2ccc(C(F)(F)F)cn2)CC1`, the “hERG current change (%, negative = inhibition) at 10uM” value worked out at -27.3%.

In the case of `c1ccc(-c2[nH]ncc2CN2CCc3ccccc3C2)cc1`, the “hERG current change (%, negative = inhibition) at 10uM” value is on record as -2.39%.

On to `O=C(Nc1ccc(Nc2ccccc2)cc1)c1cc([N+](=O)[O-])ccc1Cl`, for which the “hERG current change (%, negative = inhibition) at 10uM” value is reported as 11.2%.

With `O=C1Nc2cc(C(=O)N3CCC(N4CCCCC4)CC3)ccc2S/C1=C\c1ccccc1`, the “hERG current change (%, negative = inhibition) at 10uM” value is reported as -58.3%.

For the compound `CCC(C)(C)c1ccc(OCC(=O)Nc2ccncc2)cc1`, the “hERG current change (%, negative = inhibition) at 10uM” value came out at -16%.

Consider `Cc1ccc(-c2nn(C)c(=O)c3ccccc23)cc1CN1CCOCC1`, for which the “hERG current change (%, negative = inhibition) at 10uM” value is recorded as -1.21%.

Regarding `Cc1noc(C)c1COc1ccccc1C(=O)NCCc1ccc(Cl)cc1`, the “hERG current change (%, negative = inhibition) at 10uM” value is -20.8%.

As to `Cc1cc(C)n(-c2nncn2/N=C/c2ccccc2F)n1`, the “hERG current change (%, negative = inhibition) at 10uM” value is recorded as 3.06%.

Turning to `COc1ccccc1-n1c(=O)oc2ccc(Cl)cc2c1=O`, the “hERG current change (%, negative = inhibition) at 10uM” value was -7.54%.

Turning to `C=CCn1c(O)c(C(CC)=NCc2cc(OC)cc(OC)c2)c(=O)[nH]c1=O`, the “hERG current change (%, negative = inhibition) at 10uM” value is on record as -59%.

For `COc1ccc(C(=O)Nc2ccc(S(=O)(=O)N3CCCCC3)cc2)cc1OC`, the “hERG current change (%, negative = inhibition) at 10uM” value is recorded as -9.83%.

`CCC(CC)C(=O)NCCc1ccc(OC)cc1`: the “hERG current change (%, negative = inhibition) at 10uM” value is given as 17.8%.

In the case of `Cc1cc(C)nc(NS(=O)(=O)c2cccs2)c1`, the “hERG current change (%, negative = inhibition) at 10uM” value is on record as 3.36%.

Regarding `COCCN(CCOC)S(=O)(=O)c1ccc(C(=O)Nc2nc(C)c(C(C)=O)s2)cc1`, the “hERG current change (%, negative = inhibition) at 10uM” value amounted to 13%.

For the compound `COC(=O)c1ccccc1NC(=O)N1CCN(C/C=C/c2ccccc2)CC1`, the “hERG current change (%, negative = inhibition) at 10uM” value was -45.1%.

As to `Cc1ccccc1NC(=O)CSc1nnc(CNC(=O)c2ccc3c(c2)OCO3)n1C`, the “hERG current change (%, negative = inhibition) at 10uM” value is recorded as 1.34%.
